Activity calls are given as the source filed them. How the calls were made is not given here.
Molecular target: Pantothenate synthetase (Mycobacterium tuberculosis (strain ATCC 25618 / H37Rv)) (UniProt P9WIL5)
Assay: Recombinant Mtb pantothenate synthetase (PanC) inhibitors, coupled enzyme, confirmatory (AID 375);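 further: 0% = full reaction with vehicle and 100% = no enzyme background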
Details: coupled enzyme assay; at 10 µM, stronger effect = higher value

Chain of Pantothenate synthetase (Mycobacterium tuberculosis (strain ATCC 25618 / H37Rv)) (P9WIL5 whole entry, looked up): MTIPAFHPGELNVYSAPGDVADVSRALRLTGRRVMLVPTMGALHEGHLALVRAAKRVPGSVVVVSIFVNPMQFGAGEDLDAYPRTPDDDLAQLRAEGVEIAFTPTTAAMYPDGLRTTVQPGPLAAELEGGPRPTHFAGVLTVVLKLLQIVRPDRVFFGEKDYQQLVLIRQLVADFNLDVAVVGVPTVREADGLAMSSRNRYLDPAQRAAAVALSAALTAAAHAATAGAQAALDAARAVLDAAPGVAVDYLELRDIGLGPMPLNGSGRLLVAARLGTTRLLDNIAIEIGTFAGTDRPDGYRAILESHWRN

| SMILES | inhibition |
| --- | --- |
| COc1cc(CO)cc(-c2cc(CO)cc(OC)c2OC)c1OC | 0% (inactive) |
| CCOc1ccc(NS(=O)(=O)c2ccc(OCC(=O)N3CCCC3)cc2)cc1 | 0% (inactive) |
| Cc1ccccc1NC(=O)C1CCCN(S(=O)(=O)c2cccc3cccnc23)C1 (stereo not given) | 0% (inactive) |
| Cc1ccc(NC(=O)CSC2=C(C#N)C(c3ccc4c(c3)OCO4)CC(=O)N2)cc1C (stereo not given) | 0% (inactive) |
| CCOC(=O)C1CCCN(CCC(C)c2ccccc2)C1 (stereo not given) | 1% (inactive) |
| CC(C)Cn1c(=O)c(C2=NS(=O)(=O)c3ccccc3N2)c(O)c2ccccc21 | 2% (inactive) |
| Cc1c(C(=O)O)sc2ncn(C)c(=O)c12 | 0% (inactive) |
| CC(C)(C)Cc1nc(-c2ccccn2)no1 | 0% (inactive) |
| COc1cccc(C2CC(c3ccccc3)n3ncnc3N2)c1 (stereo not given) | 8% (inactive) |
| COc1ccc(C2C(C(=O)c3sc(C)nc3C)=C(O)C(=O)N2CCN(C)C)cc1OC (stereo not given) | 0% (inactive) |
| COCCCNS(=O)(=O)c1ccc2c(c1)CCN2C(C)=O | 0% (inactive) |
| C/C(N)=C(/C#N)C(=O)CSc1nnc(Nc2c(C)cccc2C)s1 | 9% (inactive) |
| CCCCN(C)CCCNC(=O)CC1Oc2ccccc2NC1=O (stereo not given) | 6% (inactive) |
| COc1ccc2[nH]c(C)c(CCN3C(=O)OC(C)(C)C3(C)O)c2c1 (stereo not given) | 0% (inactive) |
| O=C(NCc1ccco1)C(c1ccco1)N(C(=O)Cn1nnc2ccccc21)c1ccc2c(c1)CCC2 (stereo not given) | 0% (inactive) |
| CCN(CC)CCNC(=O)c1ccc(N2CCCCC2)c(NS(=O)(=O)c2ccc(C)cc2)c1 | 12% (inactive) |
| Cn1c(C(=O)NCc2cccnc2)cc2sccc21 | 0% (inactive) |
| COc1ccc(/C=N/O)cc1COc1ccc(NC(C)=O)cc1 | 1% (inactive) |
| Cc1ccc(S(=O)(=O)N2CCN(C(=O)CSc3nnnn3C)C2)cc1 | 1% (inactive) |
| CN(C)CCC(c1ccc(Br)cc1)c1ccccn1 (stereo not given) | 0% (inactive) |

| SMILES | inhibition |
| --- | --- |
| CC1(C)CC2CC(C)(CN2S(=O)(=O)c2ccc(N)cc2)C1 (stereo not given) | 0% (inactive) |
| CCOC(=O)Cc1nnc2c(Nc3ccccc3F)nc3nonc3n12 | 7% (inactive) |
| CC(NC(=O)C1CCCN(S(=O)(=O)c2cccs2)C1)c1ccccc1 (stereo not given) | 0% (inactive) |
| CN(C(=O)c1ccco1)c1nnc(C23CC4CC(CC(C4)C2)C3)s1 | 0% (inactive) |
| CC(C)CCn1c(NCCc2ccccc2)nc2c1c(=O)n(C)c(=O)n2C | 0% (inactive) |
| CCOC(=O)C1CCN(C(=O)Nc2ccc3nc(C)c(C)nc3c2)CC1 | 0% (inactive) |
| Cc1ccc(-c2nn(-c3ccccc3)cc2CN(Cc2ccccc2)C(=O)CCC(=O)O)o1 | 8% (inactive) |
| Cc1cc(C)c(Cn2c(=O)n(CCCC(=O)NCc3ccco3)c(=O)c3ccccc32)c(C)c1 | 7% (inactive) |
| c1ccc(-c2oc3ncnc(NCCN4CCOCC4)c3c2-c2ccccc2)cc1 | 4% (inactive) |
| Cc1ccc(Nc2cc(C)nc3nnnn23)cc1 | 6% (inactive) |
| CCC(C(=O)Nc1ncccn1)(C(F)(F)F)C(F)(F)F | 0% (inactive) |
| CCn1nnnc1SCC(=O)N1c2ccccc2CCc2ccccc21 | 1% (inactive) |
| Cc1cc(S(=O)(=O)n2cnc3ccccc32)c(C)cc1Cl | 0% (inactive) |
| COc1cc2c(cc1OC)CN(C(=O)COc1ccc(C)c(C)c1)CC2 | 1% (inactive) |
| Cc1ccccc1NC(=O)C1CCCN(S(=O)(=O)c2cnc[nH]2)C1 (stereo not given) | 2% (inactive) |
| C=CCOC(=O)C1=C(C)NC(=O)NC1c1cn(-c2ccccc2)nc1-c1cccs1 (stereo not given) | 4% (inactive) |
| Cc1ccccc1Cc1c(C)nc2c(C(=O)N3CCN(Cc4ccc5c(c4)OCO5)CC3)cnn2c1C | 5% (inactive) |
| COc1cccc2cc(C(=O)N3CCN(C45CC6CC(CC(C6)C4)C5)CC3)c(=O)oc12 | 1% (inactive) |
| C=CCn1c(SCc2cccc(C#N)c2)nnc1-c1ccccc1O | 0% (inactive) |
| Brc1ccc(-c2nnc3sc(CN4CCC5(CC4)OCCO5)cn23)cc1 | 0% (inactive) |

Source: PubChem BioAssay
